Test results reported in PubChem BioAssay AID1159580 (chemical genetic matrix, 2015).
The campaign covered roughly 5,500 compounds. About 2,000 (36%) were called active. About 18% were inconclusive and are not listed. Some of the results follow. Values without a mark were called inactive. No stated cut-off is given here; in the data, active means normalized growth mostly below about 0.91 (no sharp cut-off); inconclusive means no clear call, values can overlap the other calls; inactive means mostly above about 0.92.

Assay: chemical genetic growth profiling, strain panel (AID 1159580);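 further: tested at 20 µM; growth read once vehicle control cultures reached saturation at 30 °C; 1 = growth at the plate median or of vehicle wells; lower values mean less growth of the strain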
Conditions: S. cerevisiae deletion strains, growth OD

## O=C(NNc1c(Cl)cccc1Cl)c1ccc([N+](=O)[O-])o1
Locus YAR019C, strain CDC15, active compounds read low
  normalized growth: 0.956
Locus YBL105C, strain PKC1, active compounds read low
  normalized growth: 0.967
Locus YBR135W, strain CKS1, active compounds read low
  normalized growth: 0.957
Locus YBR136W, strain MEC1, active compounds read low
  normalized growth: 0.964
Locus YBR160W, strain CDC28, active compounds read low
  normalized growth: 0.945
Locus YDL017W, strain CDC7, active compounds read low
  normalized growth: 0.972
Locus YDL028C, strain MPS1, active compounds read low
  normalized growth: 0.941
Locus YDL101C, strain DUN1, active compounds read low
  normalized growth: 0.964
Locus YDL108W, strain KIN28, active compounds read low
  normalized growth: 0.949
Locus YDL132W, strain cdc53, active compounds read low
  normalized growth: 0.936
Locus YDL214C, strain PRR2, active compounds read low
  normalized growth: 0.895
Locus YDR052C, strain DBF4, active compounds read low
  normalized growth: 0.981
Locus YDR054C, strain cdc34, active compounds read low
  normalized growth: 0.959
Locus YDR226W, strain ADK1, active compounds read low
  normalized growth: 0.96
Locus YDR477W, strain SNF1, active compounds read low
  normalized growth: 0.873
Locus YER123W, strain YCK3, active compounds read low
  normalized growth: 0.87
Locus YER133W, strain GLC7, active compounds read low
  normalized growth: 0.916
Locus YFL009W, strain cdc4, active compounds read low
  normalized growth: 0.918
Locus YFL029C, strain CAK1, active compounds read low
  normalized growth: 0.948
Locus YFR003C, strain YPI1, active compounds read low
  normalized growth: 0.965
Locus YFR019W, strain FAB1, active compounds read low
  normalized growth: 0.89
Locus YFR028C, strain CDC14, active compounds read low
  normalized growth: 0.925
Locus YGR040W, strain KSS1, active compounds read low
  normalized growth: 0.883
Locus YGR052W, strain FMP48, active compounds read low
  normalized growth: 0.938
Locus YGR092W, strain DBF2, active compounds read low
  normalized growth: 0.874
Locus YHR030C, strain SLT2, active compounds read low
  normalized growth: 0.698 (active)
Locus YHR079C, strain IRE1, active compounds read low
  normalized growth: 0.885
Locus YHR082C, strain KSP1, active compounds read low
  normalized growth: 0.916
Locus YHR205W, strain SCH9, active compounds read low
  normalized growth: 0.897
Locus YIL147C, strain SLN1, active compounds read low
  normalized growth: 0.96
Locus YJL095W, strain BCK1, active compounds read low
  normalized growth: 0.833
Locus YJL128C, strain PBS2, active compounds read low
  normalized growth: 0.899
Locus YJL157C, strain FAR1, active compounds read low
  normalized growth: 0.907
Locus YJR016C, strain ILV3, active compounds read low
  normalized growth: 0.956
Locus YJR066W, strain TOR1 (second series), active compounds read low
  normalized growth: 0.851
Locus YJR066W, strain TOR1, active compounds read low
  normalized growth: 0.848
Locus YKL048C, strain ELM1, active compounds read low
  normalized growth: 0.909
Locus YKL067W, strain YNK1, active compounds read low
  normalized growth: 0.886
Locus YKL101W, strain HSL1, active compounds read low
  normalized growth: 0.884
Locus YKL193C, strain SDS22, active compounds read low
  normalized growth: 0.956
Locus YKL203C, strain TOR2, active compounds read low
  normalized growth: 0.974
Locus YLR113W, strain HOG1, active compounds read low
  normalized growth: 0.777 (active)
Locus YLR133W, strain CKI1, active compounds read low
  normalized growth: 0.906
Locus YLR403W, strain SFP1, active compounds read low
  normalized growth: 0.897
Locus YML070W, strain DAK1, active compounds read low
  normalized growth: 0.884
Locus YMR001C, strain CDC5, active compounds read low
  normalized growth: 0.957
Locus YMR205C, strain PFK2 (second series), active compounds read low
  normalized growth: 0.937
Locus YMR277W, strain FCP1, active compounds read low
  normalized growth: 0.932
Locus YNL006W, strain LST8, active compounds read low
  normalized growth: 0.973
Locus YNL020C, strain ARK1, active compounds read low
  normalized growth: 0.919
Locus YNL161W, strain CBK1, active compounds read low
  normalized growth: 0.966
Locus YNL183C, strain NPR1, active compounds read low
  normalized growth: 0.935
Locus YNL207W, strain RIO2, active compounds read low
  normalized growth: 0.953
Locus YNL222W, strain SSU72, active compounds read low
  normalized growth: 0.94
Locus YNL307C, strain MCK1 (second series), active compounds read low
  normalized growth: 0.887
Locus YOL078W, strain AVO1, active compounds read low
  normalized growth: 0.945
Locus YOL136C, strain PFK27, active compounds read low
  normalized growth: 0.886
Locus YOR061W, strain CKA2, active compounds read low
  normalized growth: 0.914
Locus YOR119C, strain RIO1, active compounds read low
  normalized growth: 0.917
Locus YOR231W, strain MKK1, active compounds read low
  normalized growth: 0.837
Locus YOR329C, strain SCD5, active compounds read low
  normalized growth: 0.967
Locus YPL031C, strain PHO85, active compounds read low
  normalized growth: 0.88
Locus YPL153C, strain RAD53, active compounds read low
  normalized growth: 0.875
Locus YPL204W, strain HRR25, active compounds read low
  normalized growth: 0.866
Locus YPL209C, strain IPL1, active compounds read low
  normalized growth: 0.964
Locus YPL256C, strain CLN2, active compounds read low
  normalized growth: 0.811 (active)
Locus YPR025C, strain CCL1, active compounds read low
  normalized growth: 0.962
Locus YPR106W, strain ISR1, active compounds read low
  normalized growth: 0.96
Locus YPR111W, strain DBF20, active compounds read low
  normalized growth: 0.94
Strain NNK1, active compounds read low
  normalized growth: 0.965
Strain TSCII, active compounds read low
  normalized growth: 0.947
